“And” between values parts separate entries of the source, which are not always exact repeats. Identical values can stand only once. Records with an inconclusive call do not appear. Entries that show only a call come without a potency. The source made the active and inactive calls. Calls follow the shape of the dose curve; as a rule, active = well fitted cell-killing curve with a large enough effect; inconclusive = small, poorly fitted or top-dose-only effect; inactive = flat fitted curve, though single readings scatter.
assay: qHTS of pediatric cancer cell lines to identify multiple opportunities for drug repurposing: Primary screen for TC32 cells (AID 1347089); details: TC32 Ewing sarcoma viability, CellTiter-Glo luminescence, 48 h; series mostly up to 45.8 µM; also: nearly all actives have a fitted effect of over 60% in size
Text: Drug repurposing or repositioning has been offered as a strategy for drug development in oncology programs. This approach has special potential for childhood cancers and other rare or orphan diseases, where the expected return on new drug development has been a disincentive to pharmaceuticals.
In this project we exploit the poly-pharmacology of drugs to discover new indications via phenotypic screening of a panel of 19 well-characterized cell lines derived from solid tumors seen in children and adolescents. The goal is to identify approved drugs with previously unrecognized anticancer properties that has the potential to reveal new mechanisms and biological processes involved in carcinogenesis or drug resistance. We employed a titration-based paradigm (quantitative high-throughput screening or qHTS), where all compounds were tested at multiple concentrations for their effect on cell viability. Concentration-response curves (CRCs) were derived directly from the primary screen, and both potency and efficacy values were used to identify compounds with robust bioactivity profiles. We screened the NIH Chemical Genomics Center (NCGC) Pharmaceutical Collection (NPC) and Mechanism Interrogation Plate (MIPE) small molecule collections of approved and investigational compounds against these cell lines; and measured metabolically active cells after 48 hours of compound treatment as a proxy for cell viability.
Assay Submitter: Nathalia J. Martinez, National Center for Advancing Translational Sciences, National Institutes of Health, Rockville, MD, USA; email: natalia.martinez@nih.gov
[1] Shen, M et al. Quantitative high-throughput phenotypic screening of pediatric cancer cell lines identifies multiple opportunities for drug repurposing. Oncotarget 2017 Dec 19;9(4):4758-4772. PMID 29435139.
The cells were obtained from University of North Carolina (UNC), Pediatric Preclinical Testing Program (PPT), and Coriell Institute (CI).
qHTS cell viability assay:
Cells were assayed in growth media at a density of 500-1,000 cells/well. Five microliters of cells were dispensed into 1,536-well, white, solid-bottom, TC-treated plates (Greiner Bio One) using a multidrop dispenser and incubated at 37 degrees C, 5% CO2, under a humidified atmosphere for 5 hours. Twenty-three nanoliters of compounds and controls (neutral control DMSO or positive control bortezomib at final concentration of 2.3 uM) were subsequently transferred by Kalypsys pintool. For primary screens, the MIPE collection was tested at 11-point dilutions (final concentrations range from 0.78 nM to 46 µM) and the NPC collection at 8-point dilutions (final concentrations range from 0.59 nM to 46 µM). Compounds tested in follow-up screens were assayed at 11-point dilutions. Cells were incubated for 48 hours, followed by addition of 3 uL of CellTiter-Glo (Promega). After a 15min incubation at room temperature, samples were analyzed for luminescence intensity using a ViewLux High-throughput CCD imager equipped with clear filters.
Potency is read from the fitted curve at half-maximal effect.

Compound	Potency
CCn1cc(C(=O)O)c(=O)c2cc(F)c(N3CCN(C)CC3)cc21	inactive
CCc1cc(C(N)=S)ccn1	inactive
CNC(=O)c1cc(Oc2ccc(NC(=O)Nc3ccc(Cl)c(C(F)(F)F)c3)cc2)ccn1	inactive
C1CCC(C(CC2CCCCN2)C2CCCCC2)CC1 (stereo not given)	inactive
CC1=CC(=O)c2ccccc2C1=O	inactive
CN(C)CCc1c[nH]c2ccc(C[C@H]3COC(=O)N3)cc12	inactive
COc1cc2nc(N3CCCN(C)CC3)nc(NC3CCN(Cc4ccccc4)CC3)c2cc1OC	20.8 µM (active)
OCc1ccc(-c2nn(Cc3ccccc3)c3ccccc23)o1	inactive
COc1nc(N)nc2c1ncn2[C@@H]1O[C@H](CO)[C@@H](O)[C@@H]1O	inactive
CC(C)C[C@H](NC(=O)[C@H](CCc1ccccc1)NC(=O)CN1CCOCC1)C(=O)N[C@@H](Cc1ccccc1)C(=O)N[C@@H](CC(C)C)C(=O)[C@@]1(C)CO1	23.6 nM (active) and 147 nM (active)
CC(C)OC(=O)OCOP(=O)(CO[C@H](C)Cn1cnc2c(N)ncnc21)OCOC(=O)OC(C)C	inactive
CN(CCOc1ccc(CC2SC(=O)NC2=O)cc1)c1ccccn1 (stereo not given)	inactive
CC(C)Cn1cnc2c(N)nc3ccccc3c21	inactive
CCOC(=O)[C@H](CCc1ccccc1)N[C@H]1CCc2ccccc2N(CC(=O)O)C1=O	inactive
O=C(O)CCn1c2c(c3ccccc31)C[C@H](NS(=O)(=O)c1ccc(F)cc1)CC2	inactive
O=S(=O)(O)CCS	inactive
CN1CCN(c2c(F)cc3c(=O)c(C(=O)O)cn(CCF)c3c2F)CC1	inactive
O=C(N[C@H](CO)[C@H](O)c1ccc([N+](=O)[O-])cc1)C(Cl)Cl	inactive
O=S(=O)(c1cccc2cnccc12)N1CCCNCC1	inactive
CCN[C@H]1C[C@H](C)S(=O)(=O)c2sc(S(N)(=O)=O)cc21	inactive

Compound	Potency
CCOC(=O)c1ccc(C#Cc2ccc3c(c2)C(C)(C)CCS3)nc1	inactive
CN(C)c1ccc(C(=C2C=CC(=[N+](C)C)C=C2)c2ccc(N(C)C)cc2)cc1	2.64 µM (active) and 1.17 µM (active)
Nc1nc(=S)c2[nH]cnc2[nH]1	3.33 µM (active)
CC(=O)Oc1ccccc1C(=O)Nc1ncc([N+](=O)[O-])s1	inactive
O=P(O)(O)C(O)(Cc1cccnc1)P(=O)(O)O	inactive
COC(=O)Nc1nc2ccc(C(=O)c3ccccc3)cc2[nH]1	210 nM (active) and 3.3 µM (active)
O=C(NCC1CN(c2ccc(N3CCOCC3=O)cc2)C(=O)O1)c1ccc(Cl)s1 (stereo not given)	inactive
NC(=O)N1c2ccccc2CC(=O)c2ccccc21	inactive
COc1cc2ncnc(Nc3cccc(Cl)c3)c2cc1OC	inactive
CC1=NN(c2ccccc2)C(=O)C1	inactive
Cc1nnc(NS(=O)(=O)c2ccc(N)cc2)s1	inactive
C[C@]12C=CC(=O)C=C1CC[C@@H]1[C@@H]2C(=O)C[C@@]2(C)[C@H]1CC[C@]2(O)C(=O)CO	inactive
OC(Cn1cncn1)(Cn1cncn1)c1ccc(F)cc1F	inactive
Cc1ccc(S(=O)(=O)N[C@@H](Cc2ccccc2)C(=O)CCl)cc1	inactive
CC(=O)CC(c1ccccc1)c1c(O)c2ccccc2oc1=O (stereo not given)	inactive
NC(=O)c1cccnc1	inactive
CC(C)OC(=O)C(C(=O)OC(C)C)=C1SC=CS1	inactive
COc1cc(NS(=O)(=O)c2ccc(N)cc2)nc(OC)n1	inactive
Cc1oc(=O)oc1CN1CCN(c2cc3c(cc2F)c(=O)c(C(=O)O)c2n3C(C)S2)CC1 (stereo not given)	inactive
CCOCC(O)COc1ccc(NC(=O)CC[S+](C)C)cc1 (stereo not given)	inactive
